Results on 113 molecules are retold here after PubChem BioAssay AID1981 (Southern Research Specialized Biocontainment Screening …, 2009).

Hit rate of the full screen: of about 2,200 compounds, about 480 (22%) were called active. How the calls were made is not given here. A selection follows. A call without a number means that no potency is given here. Potency and affinity values are given separately.

A short description of the experiment: S. Typhimurium GFP fluorescence dose response in modified counterscreen for PhoP regulon inhibitor project (AID 1981). To be noted: 4 h; series mostly up to 150 µM. On the technique in general: The purpose of a counterscreen is to sort out artefacts and off-target activity.
With `O=C1CC(c2ccco2)CC(O)=C1C=Nc1cc(Cl)cc(Cl)c1` (stereo not drawn), the molecule was classed as inactive.

In the case of `Cc1cccc(NC(=O)c2cc(N3C(=O)CCC3=O)ccc2Cl)n1`, the outcome was inactive.

For `Cc1oc(CC(C)C)c(CN2CCCC2)c1C(=O)O`, the molecule was classed as inactive.

On to `Cn1ncc(N=Cc2ccccc2O)c1C(=O)Nc1ccccc1`, for which the call was inactive.

Regarding `O=C(Cc1cccs1)Nc1nc2c(s1)CCCC2`, the molecule was called inactive.

With `Cn1cccc1C1NC(=O)c2c(sc3c2CCC(C(C)(C)C)C3)N1` (stereo not drawn), the molecule was called inactive.

As to `Cc1c(NS(=O)(=O)c2ccc(N(C)C3CCCCC3)c([N+](=O)[O-])c2)c(=O)n(-c2ccccc2)n1C`, the molecule was classed as inactive.

With `CCCCOc1ccc(NC(=O)Nc2nnc(C)s2)cc1`, the call was inactive.

For `COc1cccc2[nH]c3c(N4CCN(Cc5ccc6c(c5)OCO6)CC4)ncnc3c12`, the molecule was called inactive.

As for `O=C(NCc1cccs1)Nc1cccs1`, the outcome was inactive.

Turning to `O=C(c1cccc(S(=O)(=O)N2CCOCC2)c1)N1CCCC1`, the molecule was called inactive.

Take `O=C1C2CCCN2c2ccc(S(=O)(=O)N3CCOCC3)cc2N1Cc1ccccc1F` (stereo not drawn): the molecule was called inactive.

On to `Cc1ccc(/C=C/C(=O)c2ccccc(=O)c2O)cc1C`, for which the outcome was inactive.

With `O=C(CSc1nncs1)Nc1ccc2c(c1)OCCO2`, the molecule was classed as inactive.

On to `Cc1cccc(C)c1Nc1nnc(SCC(=O)Nc2sccc2C#N)s1`, for which the result was inactive.

With `COc1ccccc1N1CCN(C/C(O)=C(\C#N)c2nc(-c3ccccc3)cs2)CC1`, the outcome was inactive.

With `O=C(CCN1CCN(c2ccc(F)cc2)CC1)Nc1ccccc1F`, the result was inactive.

In the case of `Cc1sc(NC(=O)c2ccco2)c(CN2CCN(c3ccc(F)cc3)CC2)c1C`, the molecule was called inactive.

For the molecule `COc1ccc(C(=O)Oc2c(CN3CCOCC3)cc(Cl)c3cccnc23)cc1`, the molecule was classed as inactive.

For the molecule `COc1ccc(CN2CCOCC2)cc1Br`, the result was inactive.

Regarding `CNc1ncc(Cc2ccccc2)s1`, the molecule was classed as inactive.

Consider `COC(=O)c1[nH]c2ccc(C)cc2c1NC(=O)Nc1ccc(OC)cc1`, for which the molecule was called inactive.

In the case of `CC(=O)Nc1ccc(S(=O)(=O)N2CCC(n3cnc4cc(F)ccc43)CC2)cc1`, the molecule was classed as inactive.

Consider `CC(=O)c1c(C)n([O-])c2ccccc2[n+]1=O`, for which the call was inactive.

Consider `O=C(CSc1nc2[nH]ncc2c(=O)[nH]1)N1CCCCC1`, for which the molecule was classed as inactive.

On to `Cc1ccc2nc(C(F)OC(F)(F)F)[nH]c2c1` (stereo not drawn), for which the molecule was called inactive.

As for `Nc1cccc(-c2nc3ccc(N)cc3s2)c1`, the outcome was inactive.

On to `O=[N+]([O-])/C=C/c1cc2ccccc2[nH]1`, for which the call was inactive.

For the molecule `CCN(CC)CCN(Cc1cc2cc3c(cc2[nH]c1=O)OCCO3)C(=O)NC1CCCCC1`, the molecule was classed as inactive.

`c1ccc(Oc2cc(-c3ccccc3)ncn2)cc1`: the outcome was inactive.

Consider `COc1ccc(CN2C(=O)Cc3c2nc(N)c2c(N)nc(N4CCCCC4)c(C#N)c32)cc1`, for which the molecule was called inactive.

`C=COC(=O)CSc1snc(SCC(=O)OC)c1C#N`: the result was inactive.

Take `Cc1cccc2nc(CSc3nc4ccccc4o3)cn12`: the molecule was classed as inactive.

With `O=C(Cc1ccccc1)NC1c2ccccc2-c2ccccc21`, the molecule was called inactive.

`O=C(CSCc1ccccc1)Nc1ccc2c(c1)OCO2`: the result was inactive.

Regarding `O=C(NCc1ccco1)C1CC(=O)N(CCc2ccccc2)C1` (stereo not drawn), the molecule was classed as inactive.

In the case of `Cn1cccc1CC(=O)NNC(=S)Nc1ccc(Cl)cc1`, the molecule was classed as inactive.

`NC1=NC(=Nc2ccc(Br)cc2)c2ccccc21`: the outcome was inactive.

On to `N#C/C=C(/N)c1ccc(Br)cc1`, for which the call was inactive.

Consider `O=c1c(Cl)c(Cl)cnn1-c1ccccc1`, for which the outcome was inactive.

On to `O=C(Cc1cn2ccsc2n1)Nc1ccccc1Oc1ccccc1`, for which the result was inactive.

For `N#CC1=C(N)N=C(SCc2cccc3ccccc23)C(C(N)=O)C12CCCCC2` (stereo not drawn), the molecule was classed as inactive.

For the molecule `CCCCn1c(/N=C/c2ccccc2NS(=O)(=O)c2ccc(C)cc2)nc2ccccc21`, the molecule was classed as inactive.

`CCOC(=O)C1=C(c2ccccc2)NC(SC)=C(C#N)C1c1ccco1` (stereo not drawn): the result was inactive.

As to `FC(F)(F)c1cccc(NC(=S)NCCN2CCOCC2)c1`, the molecule was classed as inactive.

As to `Nc1nc(CSc2nc3ccccc3[nH]2)nc(N2CCOCC2)n1`, the result was inactive.

With `CN1/C(=C\C=N\NC(=O)c2ccccc2Br)C(C)(C)c2ccccc21`, the call was inactive.

In the case of `CC(C)=CCN1CCN(Cc2ccoc2)CC1CCO` (stereo not drawn), the molecule was called inactive.

As to `COc1ccc(N2C(=O)[C@@H]3[C@H](C2=O)[C@H]2c4ccccc4C=CN2[C@@H]3C(=O)Nc2ccccc2)cc1`, the result was inactive.

With `COc1ccc(C(C(=O)NC2CCCC2)N(C(=O)c2ccoc2C)c2cc(C)cc(C)c2)cc1` (stereo not drawn), the call was inactive.

On to `Cc1cc(C)nc(Nc2ccc(N3CCCC3)cc2)n1`, for which the outcome was inactive.

Regarding `Cc1ccc(Nc2nc(N)nc(CC#N)n2)cc1`, the molecule was classed as inactive.

With `CSc1nnc(NC(=O)CCc2ccccc2)s1`, the outcome was inactive.

`CCN(CC)CCOc1ccc2c(c1)C(=NNC(=O)c1ccccn1)c1cc(OCCN(CC)CC)ccc1-2`: the outcome was inactive.

`CCOC(=O)C(C)/C(C)=N/NC(=O)c1cc2ccccc2cc1O` (stereo not drawn): the molecule was classed as inactive.

`O=C1CC(N2CCN(Cc3ccccc3)CC2)C(=O)N1c1ccccc1` (stereo not drawn): the outcome was inactive.

Regarding `NC(=O)c1c(N)sc2c1CCCCC2`, the molecule was classed as inactive.

As to `COc1cccc(C2CC(c3ccccc3OC)n3nc(N)nc3N2)c1` (stereo not drawn), the molecule was classed as inactive.

As for `COc1ccc(CC(=O)n2nc(-c3ccccc3)nc2NCc2ccco2)cc1`, the call was inactive.

With `CCn1c(Cc2ccccc2)nnc1SCC(=O)Nc1ccc(S(N)(=O)=O)cc1`, the call was inactive.

`C/C(=N\NC(=O)c1c(Cl)c(C)nn1C)c1cccc(NC(=O)COc2ccc(Cl)cc2)c1`: the outcome was inactive.

Regarding `COc1cccc(/C=N/n2c(C)nc3ccccc3c2=O)c1O`, the molecule was called inactive.

As for `Cc1cccc(C)c1OCC(=O)Nn1c(COc2ccccc2)nc2ccccc2c1=O`, the molecule was called inactive.

Regarding `C=CCNC(=O)c1ccc(N(C)S(=O)(=O)c2ccc(OC)cc2)cc1`, the molecule was classed as inactive.

In the case of `O=C(Nc1nc2ccc(SC(F)F)cc2s1)c1ccc2c(c1)S(=O)(=O)c1ccccc1C2=O`, the molecule was called inactive.

As for `Oc1ccc(Nc2nc(-c3cccs3)cs2)cc1`, the call was inactive.

Regarding `COC(=O)c1cc(C)nc2c1C(=O)C(=O)C=C2N1CCOCC1`, the call was inactive.

As for `Nc1ccc(Nc2ccccc2)c(Cl)c1`, the call was inactive.

In the case of `Nc1ccc(Nc2ccccc2N)cc1`, the molecule was classed as inactive.

In the case of `O=C(OCC(=O)c1ccc(S(=O)(=O)N2CCCC2)cc1)C1=COCCO1`, the result was inactive.

For the molecule `O=C(NC(NC(=S)Nc1ccc(Cl)c(Cl)c1)C(Cl)(Cl)Cl)c1ccco1` (stereo not drawn), the molecule was called inactive.

Turning to `O=C(NCc1ccco1)c1ccc(Br)s1`, the result was inactive.

For `CCCCN(C)C(=O)c1cn(C)c2ccc(S(=O)(=O)N(C)C)cc2c1=O`, the molecule was classed as inactive.

Turning to `CCOC(=O)c1cnc(SCC(=O)Nc2ccc(N3CCOCC3)c(Cl)c2)nc1N`, the outcome was inactive.

Turning to `Cc1nc(NCc2ccc3c(c2)OCO3)c2oc3ccccc3c2n1`, the result was inactive.

For the molecule `COc1ccc(/C=C/C(=O)NCCc2nc3ccccc3[nH]2)cc1`, the call was inactive.

As for `CCCCn1c(/N=C/c2c[nH]c3ccccc23)nc2ccccc21`, the molecule was called inactive.

Consider `O=C1CCc2cc(S(=O)(=O)N3CCN(c4cccc(Cl)c4)CC3)ccc2N1`, for which the outcome was inactive.

Consider `C=CCN(C(=O)c1cccc(S(=O)(=O)N2CCN(C)CC2)c1)c1nc(-c2ccccc2)cs1`, for which the call was inactive.

With `O=C(CCC(=O)c1cccs1)OCC(=O)N1CCN(S(=O)(=O)c2ccccc2)CC1`, the molecule was classed as inactive.

Take `O=C1c2ccccc2C(=O)N1CCCc1nc2ccccc2c(=O)n1Cc1ccco1`: the molecule was called inactive.

As to `O=C(NCCc1cn2ccccc2n1)c1ccccc1F`, the molecule was classed as inactive.

With `O=C(c1ccco1)[C@@H]1[C@@H]2C(=O)N(c3ccc(F)cc3)C(=O)[C@@H]2[C@H]2C=Cc3ccccc3N21`, the molecule was called inactive.

For `Clc1ccc(-c2csc3ncnc(N4CCc5ccccc5C4)c23)cc1`, the molecule was classed as inactive.

For `CCCCN(C(=O)NC(=O)Nc1nc2ccc(OC)cc2s1)S(C)(=O)=O`, the molecule was called inactive.

With `c1csc(C2Nc3ccccc3-c3nc4ccccc4n32)c1` (stereo not drawn), the call was inactive.

`c1ccc(CSc2snnc2-c2ccccc2)cc1`: the call was inactive.

Turning to `O=C(Cc1c[nH]c2ccccc12)N/N=C/c1ccc(F)cc1`, the molecule was called inactive.

As to `O=c1[nH]c(NNC(=S)NCc2ccccc2)nc2c1C1(CCCCC1)Cc1ccccc1-2`, the call was inactive.

Regarding `CN(C(=O)c1cccc(C#N)c1)c1nnc(-c2cnccn2)s1`, the call was inactive.

As for `COc1ccc(-c2ccccc2)cc1NCc1ccccc1C`, the result was inactive.

As to `CC(=O)Nc1cccc(-c2csc(Nc3cccc(C)n3)n2)c1`, the molecule was called inactive.

As to `CCOC(=O)C1=C(C)NC(=O)NC1c1ccsc1` (stereo not drawn), the molecule was called inactive.

Regarding `CCOC(=O)C(NC(=O)c1cccc(Cl)c1)(OCc1ccccc1)C(F)(F)F` (stereo not drawn), the molecule was classed as inactive.

On to `Cc1ccc(C(=O)N2CC3(C(C)C)CN(C(=O)c4ccc(C)cc4)CC(C(C)C)(C2)C3=O)cc1`, for which the molecule was called inactive.

Take `O=C(N/N=C/c1ccco1)c1cccc(S(=O)(=O)Nc2ccccc2Cl)c1`: the outcome was inactive.

For `CCN(CC)S(=O)(=O)c1cccc(C(=O)NC(Cc2c[nH]c3ccccc23)c2nnc3n2CCC3)c1` (stereo not drawn), the outcome was inactive.

Consider `CCn1c2ccccc2c2cc(/C=N/NC(=O)c3ccccc3)ccc21`, for which the molecule was called inactive.

In the case of `Cc1ccc(-n2c(C)cc(/C=N/NC(N)=S)c2C)cc1`, the call was inactive.

Turning to `O=C(/C=C\c1ccco1)Nc1nc(-c2ccccc2)cs1`, the call was inactive.

For the molecule `COc1cccc(OC)c1C(=O)NC(=S)Nc1cc(-c2nc3ccccc3[nH]2)ccc1Cl`, the molecule was called inactive.

With `Cc1[nH]c2ccccc2c1/C=N/Nc1ccc(F)cc1F`, the result was inactive.

`N#Cc1nc(-c2cccs2)oc1NCCCN1CCOCC1`: the call was inactive.

Turning to `c1ccc(Nc2cc(Nc3ccccc3)[nH]n2)cc1`, the call was inactive.

For `Oc1c(Br)cc(Br)cc1C=NCc1ccccc1`, the call was inactive.

`Cc1ccc(-n2sc3ccccc3c2=O)cc1S(=O)(=O)N1CCCCC1`: the molecule was called inactive.

On to `Cc1ccc(C)c(-c2nc3ccc(N)cc3[nH]2)c1`, for which the molecule was classed as inactive.

Take `c1ccc(CCNc2nc3ccccc3s2)cc1`: the outcome was inactive.

As to `CC(=O)Nc1ccc(C(=O)N2CCN(C(=O)c3ccco3)CC2)cc1`, the molecule was called inactive.

Turning to `Cc1cccnc1N(C(=O)Nc1ccccc1)C1=NCC(C)(C)S1`, the result was inactive.

As for `CN1C(=O)/C(=C/c2cccn2-c2ccc3ccccc3c2)C(=O)NC1=S`, the outcome was inactive.

Regarding `CCOc1cc(/C=C2/NC(=O)N(CC(=O)Nc3cccc(C)c3)C2=O)ccc1OC`, the call was inactive.

With `COc1ccc(C(C)C)cc1S(=O)(=O)Nc1ccc(Cl)cn1`, the molecule was classed as inactive.
